p-CIP stab down – p/CIP protein destabilization; Q05BA5; F442A p/CIP-EGFP cells, EGFP fluorescence, 16 h; decrease of EGFP signal, % at 10 µM; actives 0.01% (n = 290,000); AID 1984;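 active means EGFP signal decrease of at least 30% at 10 µM or well 3 SD below plate mean, unless failing retest; inactive means the rest, including hits failing retest or dose response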
UBC9 SUMO inh – blocks human SUMOylation mediated by UBC9. actives 0.36% (n = 290,000). P63279. HTRF SUMOylation assay, SAE1/SAE2 + UBC9, in vitro. inhibition, % at 35 µM; in the data active means inhibition above about 50%, passing the limit was not always enough
NadD inh – inhibitors of Staphylococcus aureus NadD | purified NadD enzyme, colorimetric absorbance read-out | AID 602399 | actives 0.78% (n = 360,000) | inhibition, % at 20 µM; in the data active means inhibition above about 26%
PHOSPHO1 inh – blocks human PHOSPHO1 phosphatase activity | Q8TCT1 | recombinant PHOSPHO1, absorbance phosphatase assay | inhibition, % at 13.3 µM | actives 1.1% (n = 290,000); in the data active means inhibition above about 60%
Starred values were filed as active, the others as inactive. Rows were chosen to be rich in hits. Some 1.8% of all compounds tested hit in one or more screens of this group.

COc1ccc(C2C(C(=O)OCC(=O)N3CCCCC3)CCC(=O)N2c2ccc(OC)cc2)cc1 (centres undefined) was read as p-CIP stab down -3, UBC9 SUMO inh 13, NadD inh -1 and PHOSPHO1 inh 68*.
For O=C(CSc1nc2nc(-c3cccs3)cc(C(F)(F)F)c2c(=O)[nH]1)Nc1ccc(F)c(F)c1 the results were p-CIP stab down -6, UBC9 SUMO inh 56*, NadD inh 22 and PHOSPHO1 inh 35.
Screening O=S(=O)(NCCS(=O)(=O)N1CCN(c2ccc(F)cc2)CC1)c1ccccc1 returned NadD inh -4.
`Cc1ccc(Cl)cc1NC(=O)CNC(=O)N1CC(=O)Nc2ccccc21` gave p-CIP stab down 9, UBC9 SUMO inh 11, NadD inh 5 and PHOSPHO1 inh 80*.
`Cc1ccc(C(=O)n2cnnc2N)cc1` gave p-CIP stab down -3, UBC9 SUMO inh -10, NadD inh 4 and PHOSPHO1 inh -15.
For COc1ccc(/C=C(\NC(=O)c2ccccc2)C(=O)N/N=C/c2ccncc2)cc1 the results were p-CIP stab down 0, UBC9 SUMO inh 27, NadD inh 11 and PHOSPHO1 inh 65*.
Screening O=C(c1cc(C2CCCCN2S(=O)(=O)Cc2ccccc2)on1)N1CCOCC1 (centres undefined) returned NadD inh -4.
O=C(NCCN1CCOCC1)c1cc2ccccc2o1 was read as p-CIP stab down 6, UBC9 SUMO inh 20, NadD inh 0 and PHOSPHO1 inh 16.
Screening OC(c1ccccc1)(c1nc(-c2ccc(F)c(Cl)c2)cs1)C(F)(F)F (centres undefined) returned NadD inh -8.
`COc1ccccc1NC(=O)C1=C(C)NC(SCC(=O)c2ccc(C)cc2)=C(C#N)C1c1ccco1` (centres undefined) gave p-CIP stab down -31, UBC9 SUMO inh 15 and PHOSPHO1 inh 56.
For COc1ccc(/C=C2\SC(=S)N(NC(=O)c3csc4c3CCCC4)C2=O)cc1 the results were p-CIP stab down 5, UBC9 SUMO inh -22, NadD inh 17 and PHOSPHO1 inh 72*.
`CSc1ccccc1NC(=O)COc1ccc(Cl)cc1C` gave p-CIP stab down -4, UBC9 SUMO inh -5, NadD inh -1 and PHOSPHO1 inh 14.
CCOc1ccc(NS(=O)(=O)c2ccc(N)cc2)cc1 was read as p-CIP stab down 7, UBC9 SUMO inh -3, NadD inh -6 and PHOSPHO1 inh -7.
CCOC(=O)N1CCN(S(=O)(=O)c2ccc(F)c(C(=O)Nc3cccc(Cl)c3C)c2)CC1 was read as p-CIP stab down -3, UBC9 SUMO inh 2, NadD inh 2 and PHOSPHO1 inh 12.
`COc1ccc(-c2cnc(SCC(=O)Nc3ccc4c(c3)OCO4)n2Cc2ccco2)cc1` gave p-CIP stab down 1, UBC9 SUMO inh -18, NadD inh -2 and PHOSPHO1 inh 102*.
`CCN(c1ccccc1)S(=O)(=O)c1ccc(OC)c(NC(=O)c2ccco2)c1` gave NadD inh -12.
`COc1ccc(C(=O)c2sc3nc(-c4ccccc4)ccc3c2N)cc1OC` gave p-CIP stab down -32, UBC9 SUMO inh 28, NadD inh -2 and PHOSPHO1 inh 88*.
`COc1cc(C=C(C#N)c2ccc([N+](=O)[O-])cc2)ccc1O` gave NadD inh -1.
C=CCn1c(Cc2nc3ccccc3[nH]2)n[nH]c1=S was read as p-CIP stab down 0, UBC9 SUMO inh -5, NadD inh 3 and PHOSPHO1 inh 90*.
O=C(Cc1cn2ccsc2n1)NCc1ccccc1 was read as p-CIP stab down -20, UBC9 SUMO inh -6, NadD inh 2 and PHOSPHO1 inh 24.
For CC(=O)c1sc2nc(-c3ccco3)ccc2c1N the results were p-CIP stab down -4, UBC9 SUMO inh 70*, NadD inh 4 and PHOSPHO1 inh -4.
CCC1(C)Cc2c(C#N)c(N)sc(=S)c2CO1 (centres undefined) was read as p-CIP stab down -15, UBC9 SUMO inh 12, NadD inh 2 and PHOSPHO1 inh 90*.
Cc1ccc(Nc2c(O)nc[nH]c2=O)cc1 was read as NadD inh 0.
`CCN(CC)CCn1c(=S)[nH]c2ccc(Cl)cc2c1=O` gave p-CIP stab down -27, UBC9 SUMO inh 6, NadD inh -1 and PHOSPHO1 inh 78*.
CC1(C(=O)NCc2ccco2)Cc2c(-c3ccccc3)ccnc2O1 (centres undefined) was read as NadD inh -3.
